# In the supplement of paper PMC12282887:
# ± gives the standard deviation of the averaged measurements.
# Key:
# Experiment in all cases: promoter activity interaction Z-score (Lux/OD deviation from empty-vector control); higher = stronger promoter induction by the compound
# [1] = test system: E. coli BW25113 acrABp lux reporter
# How it was run: (§1)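 Every compound was given at four 1:2 dilutions, in biological duplicates, to E. coli BW25113 carrying low-copy luxCDABE promoter reporters in wild-type or single-gene deletion backgrounds. Growth in 40 µl LB Lennox in 384-well plates at 37°C was followed by OD600 and luminescence readings every 30 min for 12 h, integrated over 0–8 h for wild type and 1–9 h for deletion strains, with wells below 10% of the median growth value excluded. Scores are Z-transformed residuals of growth-normalised luminescence fitted against a control.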
# [2] = test system: E. coli BW25113 micFp lux reporter
# How it was run: as §1
# [3] = test system: E. coli BW25113 ompFp lux reporter
# How it was run: as §1
# [4] = test system: E. coli BW25113 robp lux reporter
# How it was run: as §1
# [5] = test system: E. coli BW25113 soxSp lux reporter
# How it was run: as §1
# [6] = test system: E. coli BW25113 tolCp lux reporter
# How it was run: as §1
# [7] = 13.3 µg/ml, genetic background: wild type
# [8] = 13.3 µg/ml, genetic background: ΔmarA
# [9] = 13.3 µg/ml, genetic background: Δrob
# [10] = 13.3 µg/ml, genetic background: ΔsoxS
# [11] = 26.6 µg/ml, genetic background: wild type
# [12] = 26.6 µg/ml, genetic background: ΔmarA
# [13] = 26.6 µg/ml, genetic background: Δrob
# [14] = 26.6 µg/ml, genetic background: ΔsoxS
# [15] = 53.2 µg/ml, genetic background: wild type
# [16] = 53.2 µg/ml, genetic background: ΔmarA
# [17] = 53.2 µg/ml, genetic background: Δrob
# [18] = 53.2 µg/ml, genetic background: ΔsoxS
# [19] = 106.3 µg/ml, genetic background: wild type
# [20] = 106.3 µg/ml, genetic background: ΔmarA
# [21] = 106.3 µg/ml, genetic background: Δrob
# [22] = 106.3 µg/ml, genetic background: ΔsoxS
compound,measurement,setting,value
NCCc1c[nH]c2ccc(O)cc12 [Serotonine],promoter activity interaction Z-score,[1]; [7],-0.00265 ± 0.11
same,promoter activity interaction Z-score,[1]; [8],-0.788 ± 0.29
same,promoter activity interaction Z-score,[1]; [9],-0.254 ± 0.091
same,promoter activity interaction Z-score,[1]; [10],-0.249 ± 0.17
same,promoter activity interaction Z-score,[1]; [11],0.0217 ± 0.063
same,promoter activity interaction Z-score,[1]; [12],-0.85 ± 0.58
same,promoter activity interaction Z-score,[1]; [13],-0.276 ± 0.24
same,promoter activity interaction Z-score,[1]; [14],-0.0282 ± 0.36
same,promoter activity interaction Z-score,[1]; [15],-0.325 ± 0.06
same,promoter activity interaction Z-score,[1]; [16],-0.49 ± 0.22
same,promoter activity interaction Z-score,[1]; [17],-0.415 ± 0.17
same,promoter activity interaction Z-score,[1]; [18],-0.545 ± 0.3
same,promoter activity interaction Z-score,[1]; [19],0.00625 ± 0.31
same,promoter activity interaction Z-score,[1]; [20],-0.338 ± 0.23
same,promoter activity interaction Z-score,[1]; [21],-0.109 ± 0.092
same,promoter activity interaction Z-score,[1]; [22],-0.397 ± 0.11
same,promoter activity interaction Z-score,[2]; [7],-0.241 ± 0.065
same,promoter activity interaction Z-score,[2]; [8],-0.0379 ± 0.032
same,promoter activity interaction Z-score,[2]; [9],-0.00374 ± 0.19
same,promoter activity interaction Z-score,[2]; [10],-0.156 ± 0.27
same,promoter activity interaction Z-score,[2]; [11],0.00853 ± 0.19
same,promoter activity interaction Z-score,[2]; [12],0.0453 ± 0.21
same,promoter activity interaction Z-score,[2]; [13],0.0253 ± 0.12
same,promoter activity interaction Z-score,[2]; [14],-0.0552 ± 0.27
same,promoter activity interaction Z-score,[2]; [15],-0.712 ± 0.14
same,promoter activity interaction Z-score,[2]; [16],0.105 ± 0.08
same,promoter activity interaction Z-score,[2]; [17],-0.0954 ± 0.018
same,promoter activity interaction Z-score,[2]; [18],-0.396 ± 0.062
same,promoter activity interaction Z-score,[2]; [19],-0.289 ± 0.23
same,promoter activity interaction Z-score,[2]; [20],0.0717 ± 0.036
same,promoter activity interaction Z-score,[2]; [21],-0.13 ± 0.074
same,promoter activity interaction Z-score,[2]; [22],-0.339 ± 0.011
same,promoter activity interaction Z-score,[3]; [7],-0.556 ± 0.15
same,promoter activity interaction Z-score,[3]; [8],-0.881 ± 0.092
same,promoter activity interaction Z-score,[3]; [9],-0.716 ± 0.021
same,promoter activity interaction Z-score,[3]; [10],-0.309 ± 0.16
same,promoter activity interaction Z-score,[3]; [11],-0.212 ± 0.059
same,promoter activity interaction Z-score,[3]; [12],-0.69 ± 0.35
same,promoter activity interaction Z-score,[3]; [13],-1.16 ± 0.13
same,promoter activity interaction Z-score,[3]; [14],-0.158 ± 0.048
same,promoter activity interaction Z-score,[3]; [15],-0.996 ± 0.15
same,promoter activity interaction Z-score,[3]; [16],-0.794 ± 0.068
same,promoter activity interaction Z-score,[3]; [17],-0.999 ± 0.19
same,promoter activity interaction Z-score,[3]; [18],-0.802 ± 0.085
same,promoter activity interaction Z-score,[3]; [19],-0.733 ± 0.22
same,promoter activity interaction Z-score,[3]; [20],-0.818 ± 0.24
same,promoter activity interaction Z-score,[3]; [21],-0.632 ± 0.014
same,promoter activity interaction Z-score,[3]; [22],-0.689 ± 0.16
same,promoter activity interaction Z-score,[4]; [7],-0.357 ± 0.24
same,promoter activity interaction Z-score,[4]; [8],-0.786 ± 0.2
same,promoter activity interaction Z-score,[4]; [9],-0.355 ± 0.17
same,promoter activity interaction Z-score,[4]; [10],0.188 ± 0.045
same,promoter activity interaction Z-score,[4]; [11],0.207 ± 0.12
same,promoter activity interaction Z-score,[4]; [12],-0.465 ± 0.14
same,promoter activity interaction Z-score,[4]; [13],-0.388 ± 0.26
same,promoter activity interaction Z-score,[4]; [14],0.275 ± 0.77
same,promoter activity interaction Z-score,[4]; [15],-0.669 ± 0.27
same,promoter activity interaction Z-score,[4]; [16],-0.144 ± 0.64
same,promoter activity interaction Z-score,[4]; [17],-0.179 ± 0.34
same,promoter activity interaction Z-score,[4]; [18],-0.554 ± 0.4
same,promoter activity interaction Z-score,[4]; [19],0.176 ± 0.072
same,promoter activity interaction Z-score,[4]; [20],0.574 ± 0.46
same,promoter activity interaction Z-score,[4]; [21],0.0481 ± 0.46
same,promoter activity interaction Z-score,[4]; [22],-0.714 ± 0.32
same,promoter activity interaction Z-score,[5]; [7],-0.18 ± 0.0085
same,promoter activity interaction Z-score,[5]; [8],-0.19 ± 0.0051
same,promoter activity interaction Z-score,[5]; [9],-0.045 ± 0.2
same,promoter activity interaction Z-score,[5]; [10],-0.24 ± 0.11
same,promoter activity interaction Z-score,[5]; [11],-0.101 ± 0.061
same,promoter activity interaction Z-score,[5]; [12],-0.181 ± 0.093
same,promoter activity interaction Z-score,[5]; [13],-0.254 ± 0.35
same,promoter activity interaction Z-score,[5]; [14],-0.331 ± 0.17
same,promoter activity interaction Z-score,[5]; [15],-0.456 ± 0.097
same,promoter activity interaction Z-score,[5]; [16],-0.276 ± 0.14
same,promoter activity interaction Z-score,[5]; [17],-0.264 ± 0.11
same,promoter activity interaction Z-score,[5]; [18],-0.531 ± 0.027
same,promoter activity interaction Z-score,[5]; [19],-0.199 ± 0.16
same,promoter activity interaction Z-score,[5]; [20],-0.243 ± 0.18
same,promoter activity interaction Z-score,[5]; [21],-0.285 ± 0.11
same,promoter activity interaction Z-score,[5]; [22],-0.676 ± 0.071
same,promoter activity interaction Z-score,[6]; [7],-0.64 ± 0.46
same,promoter activity interaction Z-score,[6]; [8],-0.135 ± 0.24
same,promoter activity interaction Z-score,[6]; [9],0.259 ± 1.6
same,promoter activity interaction Z-score,[6]; [10],-0.321 ± 0.043
same,promoter activity interaction Z-score,[6]; [11],0.564 ± 0.026
same,promoter activity interaction Z-score,[6]; [12],-0.00904 ± 0.37
same,promoter activity interaction Z-score,[6]; [13],-0.3 ± 0.55
same,promoter activity interaction Z-score,[6]; [14],0.737 ± 0.3
same,promoter activity interaction Z-score,[6]; [15],-0.749 ± 0.61
same,promoter activity interaction Z-score,[6]; [16],-0.0593 ± 0.84
same,promoter activity interaction Z-score,[6]; [17],-0.236 ± 1.2
same,promoter activity interaction Z-score,[6]; [18],-0.229 ± 1.1
same,promoter activity interaction Z-score,[6]; [19],-0.235 ± 0.56
same,promoter activity interaction Z-score,[6]; [20],0.575 ± 0.063
same,promoter activity interaction Z-score,[6]; [21],-0.637 ± 0.9
same,promoter activity interaction Z-score,[6]; [22],-0.781 ± 0.14
